In PubChem BioAssay (NCATS) one finds Potency data, which are given here for six molecules.

Experiment [1] is described as follows: Quantitative High-Throughput drug screen in 47 multiple myeloma cell lines against the NCATS MIPE library collection: ARD_JJKsccE7 cell viability assay (AID 1918929). In short, it runs like this: (§1)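 Myeloma cells (500 per well) were exposed to MIPE 4.0 compounds by pin transfer and incubated 48 hours at 37C, 5% CO2. Viability was read as ATP by CellTiter-Glo luminescence, normalised to DMSO (100%) and media-only (0%) wells.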

Experiment [2] is described as follows: Quantitative High-Throughput drug screen in 47 multiple myeloma cell lines against the NCATS MIPE library collection: Karpas620_DSMZ cell viability assay (AID 1918959). Also: nearly all actives have a fitted effect of over 30% in size. An outline of the steps: (§2)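 Relative luminescence from CellTiter-Glo served as the viability signal, referenced to DMSO-treated (100%) and cell-free medium (0%) controls. Treatment lasted 48 hours at 37C with 500 cells per well.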

The nature of experiment [3]: Quantitative High-Throughput drug screen in 47 multiple myeloma cell lines against the NCATS MIPE library collection: KMM1_JCRB cell viability assay (AID 1918960). Also: nearly all actives have a fitted effect of over 30% in size. In short, it runs like this:
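Viability screen: myeloma cells (500/well) incubated 48 h at 37 °C, humidified 5% CO2, with pinned library compounds; CellTiter-Glo added, luminescence read; DMSO wells set 100%, medium-only wells 0%.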

Experiment [4] in a line: Quantitative High-Throughput drug screen in 47 multiple myeloma cell lines against the NCATS MIPE library collection: KHM11_PLB cell viability assay (AID 1918962). Also: nearly all actives have a fitted effect of over 35% in size. In short, it runs like this:
as §2

The nature of experiment [5]: Quantitative High-Throughput drug screen in 47 multiple myeloma cell lines against the NCATS MIPE library collection: JIM3_ECACC cell viability assay (AID 1918963; also: nearly all actives have a fitted effect of over 35% in size). In short, it runs like this:
as §2

Experiment [6] in a line: Quantitative High-Throughput drug screen in 47 multiple myeloma cell lines against the NCATS MIPE library collection: JIM1_ECACC cell viability assay (AID 1918964). In short, it runs like this:
as §1

Experiment [7] can be described thus: Quantitative High-Throughput drug screen in 47 multiple myeloma cell lines against the NCATS MIPE library collection: INA6_PLB cell viability assay (AID 1918965; also: nearly all actives have a fitted effect of over 55% in size). An outline of the steps:
as §2

Experiment [8] in a line: Quantitative High-Throughput drug screen in 47 multiple myeloma cell lines against the NCATS MIPE library collection: H1112_PLB cell viability assay (AID 1918967; also: nearly all actives have a fitted effect of over 30% in size). In short, it runs like this:
as §1

A short description of experiment [9]: Quantitative High-Throughput drug screen in 47 multiple myeloma cell lines against the NCATS MIPE library collection: Karpas25_ECACC cell viability assay (AID 1918968; also: nearly all actives have a fitted effect of over 35% in size). In short, it runs like this:
as §1

A short description of experiment [10]: Quantitative High-Throughput drug screen in 47 multiple myeloma cell lines against the NCATS MIPE library collection: KMS27_JCRB cell viability assay (AID 1918970). Also: nearly all actives have a fitted effect of over 30% in size. In short, it runs like this: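 Luminescent ATP read-out (CellTiter-Glo, 5 min at room temperature) after 48 h compound exposure of 500 KMS27_JCRB cells per well; DMSO wells define full viability and media-only wells zero.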

Experiment [11] in a line: Quantitative High-Throughput drug screen in 47 multiple myeloma cell lines against the NCATS MIPE library collection: KMS12BM_JCRB cell viability assay (AID 1918971). Also: nearly all actives have a fitted effect of over 35% in size. An outline of the steps:
(§3)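 Steps: seed 500 cells per well; pin-transfer MIPE 4.0 library; incubate 48 h at 37C, 5% CO2, humidified; add CellTiter-Glo, 5 min room temperature; read luminescence.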

Experiment [12] can be described thus: Quantitative High-Throughput drug screen in 47 multiple myeloma cell lines against the NCATS MIPE library collection: Karpas417_ECACC cell viability assay (AID 1918961). The note with it: Karpas417 myeloma viability, CellTiter-Glo ATP luminescence, 48 h; viability (% of DMSO): at 45.8 µM (top of the series). In short, it runs like this:
as §2
Background: ATP-based viability assays read luminescence as a measure of living cells.

The nature of experiment [13]: Quantitative High-Throughput drug screen in 47 multiple myeloma cell lines against the NCATS MIPE library collection: JJN3_DSMZ cell viability assay (AID 1918966; also: nearly all actives have a fitted effect of over 50% in size). An outline of the steps: as §1
Experiment [14] can be described thus: Quantitative High-Throughput drug screen in 47 multiple myeloma cell lines against the NCATS MIPE library collection: KMS12PE_JCRB cell viability assay (AID 1918972). Also: nearly all actives have a fitted effect of over 30% in size. An outline of the steps: as §2
Experiment [15] in a line: Quantitative High-Throughput drug screen in 47 multiple myeloma cell lines against the NCATS MIPE library collection: NCIH929_DSMZ cell viability assay (AID 1918978). Also: nearly all actives have a fitted effect of over 35% in size. An outline of the steps:
(§4)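 Readout: median RLU from CellTiter-Glo after 5 min at room temperature. Preceding step was 48 h drug treatment of 500 cells/well at 37 °C, 5% CO2, with DMSO-only and media-only control wells.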

Experiment [16] is described as follows: Quantitative High-Throughput drug screen in 47 multiple myeloma cell lines against the NCATS MIPE library collection: KMS20_JCRB cell viability assay (AID 1918973). Also: nearly all actives have a fitted effect of over 45% in size. In short, it runs like this: as §1
Experiment [17] can be described thus: Quantitative High-Throughput drug screen in 47 multiple myeloma cell lines against the NCATS MIPE library collection: KMS26_JCRB cell viability assay (AID 1918975). Also: nearly all actives have a fitted effect of over 45% in size. In short, it runs like this:
as §3

The nature of experiment [18]: Quantitative High-Throughput drug screen in 47 multiple myeloma cell lines against the NCATS MIPE library collection: MOLP8_DSMZ cell viability assay (AID 1918977). Also: nearly all actives have a fitted effect of over 45% in size. An outline of the steps: as §4
Experiment [19] is described as follows: Quantitative High-Throughput drug screen in 47 multiple myeloma cell lines against the NCATS MIPE library collection: KMS21BM_JCRB cell viability assay (AID 1918974). The note with it: ATP luminescence, 48 h; viability: at 45.8 µM (top of the series) unless noted. In short, it runs like this: as §1
The nature of experiment [20]: Quantitative High-Throughput drug screen in 47 multiple myeloma cell lines against the NCATS MIPE library collection: MMM1_PLB cell viability assay (AID 1918976). Also: nearly all actives have a fitted effect of over 35% in size. In short, it runs like this:
as §4

Molecules are shown by their SMILES. Inconclusive results are not listed. Calls of active or inactive are those of the source. Calls follow the shape of the dose curve; as a rule, active = well fitted curve in the direction sought with a large enough effect; inconclusive = small, poorly fitted or top-dose-only effect, or another doubt; inactive = no such curve, though single readings can be large; an effect the other way counts as inactive or inconclusive.
Potency is read from the fitted curve at half-maximal effect.

As for `CC[C@H]1OC(=O)[C@H](C)C(=O)[C@H](C)[C@@H](O[C@H]2O[C@H](C)C[C@H](N(C)C)[C@@H]2O)[C@](C)(OC)C[C@@H](C)C(=O)[C@H](C)[C@H]2N(CCCCn3cnc(-c4cccnc4)c3)C(=O)O[C@]12C`, the Potency result in [1], in experiment [2], in experiment [4], in [5], in [6] and in [7] was “inactive” each time. The Potency result in experiment [9] and in experiment [10] was “inactive” each time. Further, the Potency in experiment [3] is 3.72 µM (active); in [8] it was 13.2 µM (active); in experiment [11], 29.6 µM (active).

Turning to `O=C(CCCCCCC(=O)Nc1ccccc1)NO`, the Potency in experiment [1] is 1.18 µM (active); in experiment [2] it was 3.32 µM (active); in [3] it was 1.32 µM (active); in [12], 1.05 µM (active); in experiment [4], 7.43 µM (active); in experiment [5], 5.9 µM (active). Moreover, the Potency in [6] is 2.35 µM (active); in experiment [7], 0.935 µM (active); in [13] it was 3.32 µM (active); in experiment [8], 4.18 µM (active); in experiment [9] it was 1.48 µM (active); in experiment [10], 3.72 µM (active). The Potency is 1.66 µM (active) in experiment [14] and 2.64 µM (active) in experiment [15].

As to `O=C1C(Cl)=C(NCCN2CCOCC2)C(=O)c2ncccc21`, the Potency is 5.26 µM (active) in experiment [1]; 1.48 µM (active) in experiment [2]; 3.32 µM (active) in [3]; 3.32 µM (active) in experiment [12]; 9.35 µM (active) in experiment [4]; 8.33 µM (active) in experiment [5]. Also, the Potency in experiment [6] was 2.96 µM (active); in experiment [7] it was 2.96 µM (active); in [8] it was 11.8 µM (active); in [9], 2.64 µM (active); in [10], 2.64 µM (active); in experiment [11] it was 2.96 µM (active). Besides, the Potency is 3.32 µM (active) in [14], 4.69 µM (active) in [16], 6.62 µM (active) in [17] and 2.96 µM (active) in experiment [18].

On to `COCCOc1nc(-c2ccc(Cl)c(Cl)c2)n(-c2ccc(NC(=O)CCl)cc2)n1`, for which the Potency is 16.6 µM (active) in experiment [1]; 16.6 µM (active) in experiment [2]; 14.8 µM (active) in experiment [3]; 16.6 µM (active) in experiment [12]; 11.8 µM (active) in experiment [4]; 14.8 µM (active) in [6]. Besides, the Potency in [7] is 11.8 µM (active); in [13], 23.5 µM (active); in experiment [8] it was 14.8 µM (active); in experiment [9], 5.26 µM (active); in experiment [10], 16.6 µM (active); in experiment [11], 16.6 µM (active). Besides, the Potency in experiment [14] was 14.8 µM (active); in [19] it was 16.6 µM (active); in [20], 16.6 µM (active); in experiment [15] it was 13.2 µM (active).

On to `CC1(C)O[C@H]2C[C@@H]3[C@H]4CCC5=CC(=O)C=C[C@]5(C)[C@@]4(F)[C@@H](O)C[C@]3(C)[C@]2(C(=O)CO)O1`, for which the Potency in experiment [1] was 0.0037 µM (active); in [12] it was 0.0118 µM (active). Further, the Potency entry in experiment [2], in experiment [3], in [5], in experiment [6], in experiment [7] and in experiment [14] was “inactive” throughout. In experiment [17], the Potency entry was “inactive”.

With `COc1cc2ncnc(-n3nc(-c4ccccn4)nc3N)c2cc1OC`, the Potency in experiment [1] was 0.743 µM (active); in experiment [2], 0.418 µM (active); in experiment [3], 1.05 µM (active); in [12], 0.132 µM (active); in experiment [4], 5.9 µM (active); in [7] it was 7.43 µM (active). Also, the Potency in experiment [13] is 4.69 µM (active); in experiment [8], 0.743 µM (active); in experiment [10], 0.0935 µM (active); in experiment [11], 7.43 µM (active); in experiment [14], 1.32 µM (active); in experiment [16], 6.62 µM (active). Further, the Potency in experiment [17] is 14.8 µM (active); in experiment [20] it was 4.18 µM (active); in experiment [15], 4.18 µM (active).
